Screening results: PubChem, several laboratories
Cav32 inh: blocks human Cav3.2 T-type calcium channel; Cav3.2-expressing cells, Fluo-4 calcium fluorescence FDSS; hits give low values; hit rate 4% among 100,000; B-score at 10 µM; AID 449739; O95180;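 active = single-dose well whose peak fluorescence ratio is a statistical outlier from its plate by either plate-standardised score or position-corrected B-score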
CYP2C9 activ: activators of human CYP2C9 | hit rate 1.4% among 96,000 | activation factor at 5 µM | P11712 | recombinant CYP2C9, luciferin-H conversion, luminescence; hits give high values; factor 1 = untreated enzyme, 0 = blocked;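 active = activation factor of 2 or more for CYP2C9 at a 5 µM dose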
CYP2C19 inhib: inhibitors of human CYP2C19 | hit rate 21% among 96,000 | inhibition, % at 5 µM | P33261 | CYP2C19 Supersomes, luciferin-H EGE luminescence, 30 min | AID 778;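 active = CYP2C19 inhibition above a set limit at 5 µM in the primary screen, cut at about 50% in these data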
Target sequence (P33261 whole entry, looked up): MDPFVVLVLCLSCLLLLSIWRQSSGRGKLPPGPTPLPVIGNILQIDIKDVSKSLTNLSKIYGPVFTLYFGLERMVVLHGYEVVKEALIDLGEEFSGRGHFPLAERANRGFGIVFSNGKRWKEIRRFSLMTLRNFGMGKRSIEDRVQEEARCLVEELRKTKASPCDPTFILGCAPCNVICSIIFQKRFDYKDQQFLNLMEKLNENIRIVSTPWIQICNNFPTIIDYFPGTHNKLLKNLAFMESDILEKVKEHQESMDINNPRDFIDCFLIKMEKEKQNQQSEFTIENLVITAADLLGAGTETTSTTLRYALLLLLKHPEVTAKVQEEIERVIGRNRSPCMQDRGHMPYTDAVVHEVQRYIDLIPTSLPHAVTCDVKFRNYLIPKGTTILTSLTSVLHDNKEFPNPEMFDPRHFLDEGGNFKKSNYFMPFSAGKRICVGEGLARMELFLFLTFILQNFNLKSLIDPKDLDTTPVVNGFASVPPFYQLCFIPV
CYP2C19 act: activators of human cytochrome P450 2C19 | P33261 | 96,000 tested, under 10 active | activation factor at 5 µM | recombinant CYP2C19, luciferin-H EGE luminescence; hits give high values; 0 = fully inhibited enzyme, 1 = untreated enzyme;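 active = activation factor of at least 2 at 5 µM in the primary screen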
CYP2C9 inh: human CYP2C9 inhibition; inhibition, % at 5 µM; CYP2C9 Supersomes, luciferin-H conversion, luminescence; hit rate 20% among 96,000; P11712; AID 777;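 active = blocking of liver enzyme CYP2C9 beyond about 50% at 5 µM, limit read from the data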
Hits are given with their value; i = inactive; nt = no result shown. In the library only some 27% were active in any assay of this set; here they are far more common.

SMILES	Cav32 inh	CYP2C9 activ	CYP2C19 inhib	CYP2C19 act	CYP2C9 inh
COc1ccc(NC(=O)O/N=C2/CCCc3ccc(OC)cc32)cc1	i	i	i	i	62
CCCc1ccc(OCc2ccc(C(=O)N3CCN(c4ccccn4)CC3)o2)c(OC)c1	-4.95	i	56.6	i	57.3
Cc1ccc(C2OCC3(CO)COC(c4ccc(C)cc4)N23)cc1 (stereo not drawn)	i	i	72	i	i
COc1ccc(Cc2nnc(-c3ccc(F)cc3)o2)cc1OC	i	i	i	i	i
O=C(CNc1ccc(C(F)(F)F)cc1[N+](=O)[O-])OCC(=O)c1ccccc1	nt	i	i	i	55.1
O=C(CCCN1C(=O)c2ccccc2C1=O)N1CCc2ccccc2C1	i	i	50.5	i	i
Cc1ccnc(NC(=O)c2cccc(NS(=O)(=O)c3ccccc3C)c2)c1	i	i	52	i	i
CCn1ncc(Cl)c1C(=O)Nc1cc(Cl)ccc1Cl	i	i	i	i	i
O=C(NCc1ccc(C(F)(F)F)cc1)C1CC(c2c(Cl)cccc2Cl)=NO1 (stereo not drawn)	i	i	63.5	i	i
CCCCCCS(=O)[C@H]1CS(=O)(=O)C[C@@H]1S(=O)CCCCCC (stereo partly drawn)	nt	i	i	i	i
OC(c1ccc(Cl)cc1)c1nnc(-c2ccccc2)o1 (stereo not drawn)	i	i	100	i	88
O=C(NC1CCCC1)C(c1ccccn1)N(C(=O)c1csnn1)C1CC1 (stereo not drawn)	i	i	i	i	i
CCCCCC(=O)NC(=S)Nc1ccc(N2CCCCC2)c(Cl)c1	i	i	i	i	i
NC(=O)c1ccc[n+](CC(=O)OCCC23CC4CC(CC(C4)C2)C3)c1	i	i	i	i	i
Cc1nn(C)c(Cl)c1NC(=O)OCc1ccccc1	i	i	i	i	i
N#Cc1c(SCc2ccc(Cl)cc2)sc(C(=O)c2ccccc2)c1N	i	i	i	i	i
CC(C)[C@H](NC(=O)Nc1ccc(Oc2ccccc2)cc1)C(=O)O	i	i	i	i	i
CN(C)C=Nc1ncc2c3ccccc3n(CCN(C)C)c2c1C#N	i	i	i	i	57.8
COCCNC(=O)CSCc1nc(-c2ccc(SC)cc2)oc1C	i	i	i	i	i
COc1ccc(-c2cc([C@H]3[C@@H]4C=CCC[C@@]4(C)C(=O)N3Cc3ccccc3)ccc2F)cc1OC	i	nt	nt	nt	nt
Cc1ccc(NC(=O)C(C)c2ccc(-c3ccccc3)c(F)c2)c(C)c1 (stereo not drawn)	i	i	i	i	i
CCOc1ccc(N(CC)S(=O)(=O)c2ccc3c(c2)oc(=O)n3C)cc1	i	nt	nt	nt	nt
Cn1c(=O)c(Cc2ccccc2)c(O)c2ccccc21	i	i	71	i	i
Nc1nc(-c2cccc(NS(=O)(=O)c3ccccc3)c2)cs1	i	i	99	i	95
O=C(CCNS(=O)(=O)c1ccc(Br)s1)N1CCN(c2ccccc2)CC1	-5.5	i	i	i	i
SMILES	Cav32 inh	CYP2C9 activ	CYP2C19 inhib	CYP2C19 act	CYP2C9 inh
CCCC(=O)N1CCN(c2ccc(NC(=S)NC(=O)CC)cc2)CC1	i	i	51	i	i
c1csc(C(c2nnnn2C2CCCC2)N2CCCC3(CCCCC3)C2)c1 (stereo not drawn)	-5.7	i	i	i	56
Cc1ccc(-n2ncc3c(=O)n(CC(=O)N4CCCc5ccccc54)cnc32)cc1C	i	nt	nt	nt	nt
COc1ccc(-n2nnnc2Sc2ccc(S(=O)(=O)N3CCOCC3)cn2)cc1	i	i	i	i	i
CCOC(=O)C(=Cc1ccc(-c2ccsc2C(=O)OC)o1)C(=O)OCC	i	i	i	i	50.0
CCn1c(CNc2ccc(F)cc2)nnc1SCC(=O)Nc1ccc(OC)cc1	i	nt	nt	nt	nt
Cc1ccc(CS(=O)(=O)CCC(=O)NCCCN2CCCC2=O)cc1	i	i	i	i	i
CN1CCN(S(=O)(=O)c2cc([N+](=O)[O-])ccc2N2CCCCCC2)CC1	i	i	56	i	i
CCN(CC)c1ccc(NC(=O)/C=C\c2ccccc2Cl)cc1	i	2.3	71.2	i	i
O=C(CCCc1c[nH]c2ccccc12)N1CCN(c2ccc(N3CCOCC3)nn2)CC1	nt	i	58	i	i
COC(=O)c1cccc(NC(=O)CSc2ncn[nH]2)c1	i	i	57	i	i
O=C(c1cccs1)N1CCCc2ccccc21	i	i	64	i	i
O=C(Nc1cccc(F)c1)C1CCN(c2nnnn2-c2ccccc2)CC1	-7.5	i	i	i	51
CC(=O)NCc1ccc(C(=O)CSc2nnc(-c3ccncc3)n2Cc2ccccc2)o1	i	nt	nt	nt	nt
O=C(CN1C(=O)C2C3C=CC(C3)C2C1=O)Nc1nc2ccccc2[nH]1 (stereo not drawn)	i	i	i	i	i
c1ccc(N2CCN(c3ccccc3)C2c2cccnc2)cc1	i	nt	nt	nt	nt
O=C1CN(C(=O)OCc2ccccc2)c2ccccc2N1	i	i	69	i	i
Cc1sc2nc(C3CCCCC3)nc(SCC(=O)N3CC(=O)Nc4ccccc43)c2c1C	i	i	i	i	86
CCOc1ccccc1NC(=O)CN(c1ccc(OC)cc1)S(=O)(=O)c1c(C)noc1C	i	i	89	i	90
FC(F)(F)c1nc(N2CCN(c3ccccc3)CC2)nc2c1CCCCC2	i	i	i	i	i
Cc1ccc(CNC(=O)CCCNS(=O)(=O)c2cccc3nonc23)cc1	i	i	i	i	i
CCN(CC)S(=O)(=O)c1cccc(NC(=O)COC(=O)c2ccc(Br)o2)c1	i	i	i	i	65
N/C(Cc1ccc([N+](=O)[O-])cc1)=N\OC(=O)c1ccc2ccccc2c1	i	i	i	i	i
CCCCNC(=O)C1CC(c2cccc([N+](=O)[O-])c2)=NO1 (stereo not drawn)	i	2	i	i	i
O=C(NCCCN=C1NS(=O)(=O)c2ccccc21)c1ccncc1	i	i	i	i	80
SMILES	Cav32 inh	CYP2C9 activ	CYP2C19 inhib	CYP2C19 act	CYP2C9 inh
COc1cccc(CNC(=O)C2CCCN(c3nn4c(=O)cc(C)nc4s3)C2)c1OC (stereo not drawn)	i	i	i	i	i
O=C(Cn1ccsc1=NC(=O)c1ccco1)c1ccccc1	i	i	i	i	i
CCC(=O)Nc1ccc2nc(C)n(CC(=O)Nc3ccccc3)c(=O)c2c1	i	i	i	i	58.0
O=C(c1cnc(-c2ccccc2)s1)c1ccc(Cl)cc1Cl	i	i	56.8	i	i
COC(=O)C[C@H]1c2cc(F)ccc2S(=O)(=O)N1c1ccc(N(C)C)cc1	i	nt	nt	nt	nt
Cc1cccc(Cc2c(C)nc3c(C(=O)N4CCN(Cc5ccc6c(c5)OCO6)CC4)cnn3c2C)c1	i	i	92.9	i	75.5
Cc1cccc(NC(=O)C(C)Oc2ccccc2C)n1 (stereo not drawn)	i	i	85.4	i	61.1
COc1ccc(Oc2nc(C)cc(C)c2S(=O)(=O)c2ccc(C)cc2)cc1	nt	i	i	i	i
